Set-up in all cases: species or system human, MV4-11 + K-562 + COLO205 + SK-N-BE2 + OVCAR-8
The subject of assay [1] is EPHA7. The settings on record: read-out: apparent Kd; compound concentrations: 100 nM and 1000 nM (sheet 'Samples'), CATDS: 1.2240200797628401E-2; n = 1.
In assay [2] the test system is GRK6. The note with it: read-out: apparent Kd, n = 1.
The test system of assay [3] is PIK3CB. The note with it: read-out: apparent Kd, compound concentrations: 100 nM and 1000 nM (sheet 'Samples'), n = 1.
The subject of assay [4] is PIM3. The note with it: read-out: apparent Kd; compound concentrations: 100 nM and 1000 nM (sheet 'Samples'), CATDS: 1.44947330035029E-2; n = 1.
Assay [5] has as its system RIPK3. The note with it: read-out: apparent Kd; compound concentrations: 100 nM and 1000 nM (sheet 'Samples'), CATDS: 1.26623913156397E-2; n = 1.
The subject of assay [6] is CDK4. The settings on record: read-out: apparent Kd, compound concentrations: 100 nM and 1000 nM (sheet 'Samples'), n = 1.
In assay [7] the test system is CAMK2B. The note with it: read-out: apparent Kd, compound concentrations: 100 nM and 1000 nM (sheet 'Samples'), n = 1.
For assay [8], the system named is CAMK2G. The note with it: read-out: apparent Kd; compound concentrations: 100 nM and 1000 nM (sheet 'Samples'), CATDS: 2.3496297830239501E-2; n = 1.
For assay [9], the system named is ADRBK1. The settings on record: read-out: apparent Kd, n = 1.
The test system of assay [10] is MDN1. The settings on record: read-out: apparent Kd, n = 1.
Assay [11] concerns PRKCZ. The settings on record: read-out: apparent Kd; compound concentrations:100 nM and 1000 nM (sheet 'Samples'); n = 1.
For assay [12], the system named is NME2;NME2P1. The note with it: read-out: apparent Kd; compound concentrations:100 nM and 1000 nM (sheet 'Samples'); n = 1.
The test system of assay [13] is PI4KB. The note with it: read-out: apparent Kd, n = 1.
Assay [14] has as its system BMPR1B. The settings on record: read-out: apparent Kd; compound concentrations:100 nM and 1000 nM (sheet 'Samples'); n = 1.
Assay [15] concerns MAP3K1. The note with it: read-out: apparent Kd, n = 1.
Assay [16] concerns CDK12. The settings on record: read-out: apparent Kd, compound concentrations: 100 nM and 1000 nM (sheet 'Samples'), n = 1.
Assay [17] concerns MAP3K6. The note with it: read-out: apparent Kd; compound concentrations: 100 nM and 1000 nM (sheet 'Samples'), CATDS: 7.2828700738199706E-2; n = 1.
The test system of assay [18] is ERN2. The settings on record: read-out: apparent Kd; compound concentrations:100 nM and 1000 nM (sheet 'Samples'); n = 1.
Setting [19] is: compound concentrations:100 nM and 1000 nM (sheet 'Samples').

The structures appear in SMILES notation. Where two headings read alike, the source gives them in different places.

In the case of `CCn1c(-c2cccnc2O)nc2cnccc21` [SB-736715], the potency estimated from few doses in assay [1] is 2080 nM; in assay [2] (compound concentrations: 100 nM and 1000 nM (sheet 'Samples'), CATDS: 1.19944612945155E-2), 2190 nM; in assay [3] (CATDS: 1.6268370150171501E-2), 1100 nM; in assay [4], 1390 nM; in assay [5] it was 1900 nM.

Take `O=C(O)C(F)(F)F.O=C(O)C(F)(F)F.O=c1[nH]ccc2nc(N[C@@H]3CCCNC3)nc(Nc3ccc(S(=O)(=O)N4CCOCC4)cc3)c12.O=c1[nH]ccc2nc(N[C@@H]3CCCNC3)nc(Nc3ccc(S(=O)(=O)N4CCOCC4)cc3)c12` [GSK2177277A]: in assay [6] (CATDS: 6.3800508588872503E-3), the potency estimated from few doses was 1600 nM.

Regarding `COc1cc[nH]c1/C=C1\C(=O)Nc2ccc(F)c(C#CC3(O)CCNCC3)c21.Cl` [RO0282986-001], the potency estimated from few doses is 123 nM in assay [7] (CATDS: 2.6528417916085501E-2) and 154 nM in assay [8].

Regarding `Cc1cc(-c2ccnc(Nc3cccc(C#N)c3)n2)cc(C)c1O` [GSK1440913A], the potency estimated from few doses in assay [9] (compound concentrations: 100 nM and 1000 nM (sheet 'Samples'), CATDS: 7.8557926604231804E-2) is 1430 nM.

As to `COc1ccc(-c2cc3c(N)ncnc3o2)cc1` [GW642138X], the potency estimated from few doses in assay [9] (compound concentrations: 100 nM and 1000 nM (sheet 'Samples'), CATDS: 0.10043155858125399) was 1820 nM.

With `Cl.Cl.NC(CNC(=O)c1cc(Br)c(-c2ccnc3[nH]ccc23)s1)c1ccccc1.NC(CNC(=O)c1cc(Br)c(-c2ccnc3[nH]ccc23)s1)c1ccccc1` (centres unmarked) [GSK1322949A], the potency estimated from few doses in assay [6] (CATDS: 3.2269694765046902E-2) was 1030 nM; in assay [10] (compound concentrations: 100 nM and 1000 nM (sheet 'Samples'), CATDS: 2.3593450099353701E-2), 2300 nM.

In the case of `CC(C)Nc1cc(-c2ccc3c(N)n[nH]c3c2)nc(N)n1` [GSK2221681A], the potency estimated from few doses in assay [11] is 1520 nM.

Regarding `Cc1cccc(Nc2nc(N[C@H]3CCNC3)ncc2C(N)=O)c1.Cl` [GSK2197149A], the potency estimated from few doses in assay [12] is 1460 nM; in assay [13] (setting [19]) it was 892 nM.

`Cc1ccccc1C1=C(c2cn(C)c3ccccc23)C(=O)NC1=O` [RO0317612-000]: the potency estimated from few doses in assay [7] (CATDS: 0.21692870054448801) is 479 nM.

For `CNCc1ccc(-c2cc(-c3nc(-c4ccc(S(=O)(=O)C(C)C)cc4)cnc3N)on2)cc1` [VE-822], the results for the potency estimated from few doses in assay [14] and in assay [15] (setting [19]) were 868 nM and 1260 nM, respectively.

On to `CCN(CC)Cc1ccc(Nc2nccc(-c3cnn4ncccc34)n2)cc1` [GW780056X], for which the potency estimated from few doses was 899 nM in [16] (CATDS: 2.2557982772038999E-2) and 1420 nM in [6] (CATDS: 1.9618421656054302E-2).

On to `CC(C)N1CC(=O)N(C)c2cnc(Nc3cccc(S(=O)(=O)CCN4CCOCC4)c3)nc21` [BI00009348], for which the potency estimated from few doses is 1560 nM in assay [15] (compound concentrations: 100 nM and 1000 nM (sheet 'Samples'), CATDS: 5.2672429134220697E-2); 698 nM in assay [17].

In the case of `Nc1nc(-c2ccc3c(N)n[nH]c3c2)cc(N2CCCC(NC(=O)c3ccccc3)C2)n1` (centres unmarked) [GSK2286775B], the potency estimated from few doses in [9] (setting [19]) is 2050 nM; in assay [18] it was 1580 nM; in [10] (setting [19]), 1290 nM.

For `NS(=O)(=O)c1ccc(NC=C2C(=O)Nc3ccc4ncsc4c32)cc1` [GW589933X], the potency estimated from few doses in assay [16] (CATDS: 1.98005897918999E-2) was 1010 nM.

On to `Cl.Cl.NCC(NCc1ccc(-c2ccnc3[nH]ccc23)s1)c1ccccc1.NCC(NCc1ccc(-c2ccnc3[nH]ccc23)s1)c1ccccc1` (centres unmarked) [GSK1321565A], for which, in assay [2] (setting [19]), the potency estimated from few doses is 1600 nM.

`Nc1nccc(-c2ccc3c(N)n[nH]c3c2)n1` [GSK1034945A]: the potency estimated from few doses in assay [11] is 1830 nM.

In the case of `CCC(CC)(CC)n1cnc2c(N)ncnc21` [SKF-97620], the potency estimated from few doses in assay [13] (compound concentrations: 100 nM and 1000 nM (sheet 'Samples'), CATDS: 7.0031928225578105E-2) was 170 nM; in assay [3] (CATDS: 4.8769305637968503E-2), 337 nM.

Take `CCn1c(-c2nonc2N)nc2cncc(Br)c21` [SB-738004]: in [11], the potency estimated from few doses was 544 nM.

`Nc1nc(-c2ccc3c(N)n[nH]c3c2)cc(N2CCCCC2)n1` [GSK2228768A]: the potency estimated from few doses in [12] is 1380 nM.
